Rab9 promoter act: activates the Rab9 promoter; Potency, µM (highest dose often 9.22 µM), actives largely listed as activators; Huh7 Rab9 promoter-luciferase reporter, luminescence, 24 h; AID 485297; 320,000 tested, 2.8% active; note: nearly all actives have a fitted effect of over 60% in size
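Measured in stably transfected Huh7 cells bearing a Rab9 promoter–luciferase construct: 24 h compound treatment at 37 °C, followed by luminescence detection.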
ELG1 genotoxic: inducers of genotoxicity in HEK293T ELG1-luciferase cells. HEK293T ELG1-luciferase reporter, luminescence, 16 h. Potency, µM (highest dose often 46 µM), most hits filed as activators. 330,000 tested, 1.3% active. AID 504466; note: nearly all actives have a fitted effect of over 60% in size
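DMSO vehicle served as control against compound-treated ELG1-luciferase HEK293T cells; exposure lasted 16 hr at 37 °C and 5% CO2, followed by ONE-Glo luminescence detection after 30 min.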
SMN2 splice up: SMN2 splice variant enhancement; Potency, µM (highest dose often 46.1 µM), actives largely listed as activators; AID 1458; HEK293 SMN2-luciferase splicing reporter, luminescence, 30-36 h; 210,000 tested, 2.8% active; note: nearly all actives have a fitted effect of over 55% in size
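HEK293 cells carry an SMN2 minigene-luciferase reporter in which exon 7 inclusion puts luciferase in frame. Cells were seeded at 2000 cells/well, attached for 10-12 hours, then exposed to compounds for 30-36 hours at 37C before ONE-Glo luminescence.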
NPC1 promoter act: NPC1 promoter activation; Huh7 NPC1 promoter luciferase reporter, 24 h; Potency, µM (doses to about 9.22 µM), usual class: activators; 320,000 tested, 2.4% active; AID 485313; note: nearly all actives have a fitted effect of over 60% in size
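Cells: Huh7 expressing luciferase under the NPC1 promoter, 1500/well. Seeded 2 h, compound added, incubated 24 h at 37 °C. Luciferase reagent, 10 min ambient, then luminescence.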
ELG1 repair inh: inhibitors of ELG1-dependent DNA repair in HEK293T cells; HEK293T ELG1-luciferase reporter, luminescence, 16 h; DNA damage induced by 5-fluorouridine; 330,000 tested, 2.3% active; Potency, µM (doses to about 46.1 µM), actives largely listed as inhibitors; note: nearly all actives have a fitted effect of over 55% in size
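Overnight (16 hr) co-exposure of 2,000 cells/well to 5-fluorouridine and compound at 37 °C preceded detection. Luciferase was quantified via ONE-Glo luminescence; loss of signal denotes inhibition.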
FLuc counter: counter-screen for miR-21 project: firefly luciferase inhibitors or activators | purified FLuc, Km substrates, luminescence inhibition | Potency, µM (highest dose often 57.5 µM), most hits filed as inhibitors | 360,000 tested, 6.9% active | AID 588342; note: nearly all actives have a fitted effect of over 55% in size
Target sequence (P08659 whole entry, looked up): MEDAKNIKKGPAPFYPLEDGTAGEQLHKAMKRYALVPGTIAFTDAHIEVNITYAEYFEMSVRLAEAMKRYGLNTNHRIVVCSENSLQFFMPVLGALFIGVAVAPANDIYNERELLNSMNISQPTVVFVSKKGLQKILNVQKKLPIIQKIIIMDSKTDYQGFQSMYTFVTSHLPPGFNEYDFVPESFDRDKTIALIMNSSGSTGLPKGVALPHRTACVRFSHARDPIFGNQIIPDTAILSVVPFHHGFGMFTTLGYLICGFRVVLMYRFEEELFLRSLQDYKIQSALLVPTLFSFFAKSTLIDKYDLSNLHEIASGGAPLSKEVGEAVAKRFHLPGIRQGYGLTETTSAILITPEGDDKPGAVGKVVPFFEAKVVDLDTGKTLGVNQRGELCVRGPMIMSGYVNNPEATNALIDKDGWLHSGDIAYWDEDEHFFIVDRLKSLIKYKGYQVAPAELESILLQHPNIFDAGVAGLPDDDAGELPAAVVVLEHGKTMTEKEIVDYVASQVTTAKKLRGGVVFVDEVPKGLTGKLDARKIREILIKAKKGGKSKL
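Purified P. pyralis luciferase (10nM final) with 10uM D-luciferin and 10uM ATP (Km levels) in 50mM Tris acetate pH 7.5, 10mM Mg acetate, 0.01% Tween-20, 0.05% BSA; qHTS 6-point titration, ~60 µM downward; luminescence read.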
A number is an active result; i = inactive; ? = inconclusive; nt = no result shown; [ ] = remark or other dose. Sampled rows, rich in hits. Any-hit rate of the full collection: about 9.2%. Calls come from the whole dose curve; as a rule, active = well fitted curve in the direction sought with a large enough effect; inconclusive = small, poorly fitted or top-dose-only effect, or another doubt; inactive = no such curve, though single readings can be large; an effect the other way counts as inactive or inconclusive.

SMILES | Rab9 promoter act | ELG1 genotoxic | SMN2 splice up | NPC1 promoter act | ELG1 repair inh | FLuc counter
O=C(/C=C/c1ccccc1[N+](=O)[O-])Oc1ccccc1 | i | i | nt | i | i | 6.7µM
COc1ccc(/C=N/N=C(\N)c2nonc2N)cc1 | 0.4µM | 0.73µM | 4.5µM | 0.63µM | ? | 2.1µM
CCn1c(SCc2cccc(F)c2)nnc1-c1cccnc1 | i | i | nt | i | i | i
O=C1N[C@@H](c2ccccc2)COC(=O)[C@@H](Cc2ccc(F)cc2)C/C=C\C[C@@H]1CC(=O)N(CCO)Cc1ccccc1 | nt | i | nt | nt | 21µM | nt
O=C1Nc2ccc(Br)cc2C1=Nc1cccnc1 | i | i | nt | i | ? | i
COC(=O)c1ccccc1NC(=O)Cc1nc(-c2ccc(OC)cc2)no1 | nt | nt | nt | nt | nt | i
Cc1ccc(C(=O)Nc2nc(C)c(C)s2)o1 | 3.16µM | ? | 14.1µM | ? | ? | 6.75µM
O=c1[nH]c2ccccc2nc1/C=C(\O)c1cccs1 | 3.16µM | ? | nt | 3.98µM | ? | ?
Cc1cccc(N2C(=O)N3[C@@H]4c5ccccc5OC[C@@H]4[C@@H](c4ccccc4)[C@@]3(C)C2=O)c1 | i | i | nt | i | i | i
Cc1cc(-c2nnc(CSc3nnc(NC(=O)c4ccc(C(C)(C)C)cc4)s3)o2)ccc1[N+](=O)[O-] | ? | ? | nt | 2.5µM | ? | 1.7µM
COCCOC(=O)c1[nH]c2c(c1C)C(=O)CC(c1cc(OC)c(OC)c(OC)c1)C2 (stereo unspecified) | i | i | nt | i | 8.2µM | i
Cc1cc(C)c(NC(=O)CN2CCC(NC(=O)NC3CCCCC3)CC2)c(C)c1 | i | i | i | i | i | i
CCOC(=O)c1c(C)[nH]c(C(=O)CN2C(=O)NC(CC)(c3ccccc3)C2=O)c1C (stereo unspecified) | i | i | i | i | 16µM | i
O=C(CCC1CCCC1)Nc1ccc(OCC(=O)N2CCOCC2)cc1 | i | i | i | i | ? | 4.78µM
Cc1ccc(S(=O)(=O)n2nc(C)c(S(=O)(=O)N3CCC(C)CC3)c2C)cc1 | nt | nt | nt | nt | nt | i
COc1ccc2c(c1)C(c1cccs1)=NNC(c1ccncc1)=N2 | i | i | nt | i | ? | i
Cc1ccc(C)c(S(=O)(=O)N2CCN(C(=O)c3ccncc3)CC2)c1 | i | i | nt | i | i | i
CCOC(=O)CSc1ncnc2c1nnn2-c1ccc(F)cc1 | i | i | i | i | ? | 15.1µM
O=C(O)c1ccc2cccc(O)c2n1 | i | i | nt | i | i | i
O=C(/C=C/c1cccc([N+](=O)[O-])c1)c1ccc2c(c1)OCCO2 | i | ? | i[1.84 µM] | i | ? | ?
COC(=O)C1(C(=O)OC)CC2=C[C@H](CC2=O)Cc2ccccc2[C@@H]1C[N+](=O)[O-] | nt | nt | i | nt | nt | nt
CCN1CCN(/C=N/c2nc3c(s2)CCCC3)CC1 | ? | 0.92µM | i | ? | ? | 1.3µM
COc1ccc(NC(=O)C2CCN(C(=O)c3sc4nc[nH]c(=O)c4c3C)CC2)c(OC)c1 | nt | nt | nt | nt | nt | i
CC(=O)c1sc(NC(=O)c2ccc3c(c2)OCO3)nc1C | 3.55µM | 10.3µM | nt | 2.51µM | ? | 4.78µM
CCCCOc1ccc(S(=O)(=O)Nc2cccnc2)cc1 | i | i | i | i | i | i
SMILES | Rab9 promoter act | ELG1 genotoxic | SMN2 splice up | NPC1 promoter act | ELG1 repair inh | FLuc counter
Cc1ccc(NS(=O)(=O)c2cccc(C(=O)N/N=C/c3ccc4c(c3)OCCO4)c2)c(C)c1 | i | i | i | i | ? | 11µM
O=C(Nc1ccc(-c2cnco2)cc1)c1ccc(Cl)cc1 | i | ? | nt | ? | ? | i
COc1ccc(C(=O)CC(=O)c2ccc(C(C)(C)C)cc2)cc1 | nt | nt | i | nt | nt | nt
CN1/C(=C\C(=O)c2cccs2)Sc2ccccc21 | 3.55µM | ? | nt | ? | ? | 1.51µM
CCN1CCN(C(=O)c2cnn(-c3ccc(F)cc3)c2-n2cccc2)CC1 | nt | nt | nt | nt | nt | i
Cc1c(Nc2nc(-c3ccc(Cl)cc3)cs2)c(=O)n(-c2ccccc2)n1C | i | i | i | i | i | i
COc1ccc(N2CCN(S(=O)(=O)CCNC(=O)C3CC(=O)N(c4ccccc4)C3)CC2)cc1 (stereo unspecified) | i | i[9.26 µM] | nt | i | i | i
CCS(=O)(=O)N1CCCC(c2nc(-c3cccc(OC)c3)no2)C1 (stereo unspecified) | ? | 15µM | ? | i | ? | ?
Cc1cc(C)nc(Nc2nc3ccccc3o2)n1 | i | i | nt | i | ? | i
C[C@H](NC(=O)c1ncn(C)c1C(=O)N[C@@H](C)c1ccccc1)c1ccccc1 | nt | i | nt | nt | i | nt
COCCNC(=S)N1CCC(NC(=O)Nc2ccc(C)cc2)CC1 | i | i | nt | i | ? | i
O=c1c(-c2c(O)cc(O)c3c2O[C@H](c2ccc(O)cc2)CC3)c(-c2ccc(O)cc2)oc2cc(O)cc(O)c12 | nt | i | nt | nt | i | nt
Cc1cccc(NC(=O)CCc2c(C)nn(-c3ccc(N4CCCCC4)nn3)c2C)c1 | ? | i | nt | ? | ? | 5.36µM
C=CCn1c(/N=C/c2ccc(N(C)C)cc2)nc2ccccc21 | i | i | nt | i | i | 0.135µM
CCn1c(C(=O)N2CCCC(C(=O)O)C2)cc2sccc21 (stereo unspecified) | i | i | i | i | i | i
O=c1oc2ccccc2c(Nc2cc3ccccc3cc2O)c1[N+](=O)[O-] | ? | i | nt | ? | ? | 12µM
O=C(/C=C/c1ccc(-c2cccc([N+](=O)[O-])c2)o1)N1CCOCC1 | 3.98µM | ? | nt | ? | ? | ?
O=C(Nc1cccs1)Nc1ccccc1Cl | i | ? | i | i | i | 27µM
COCCCN1C(=O)c2ccc(C(=O)Nc3ccccc3OC)cc2C1=O | i | i | i | i | i | i
Clc1ccc(C2=NNC(=NCc3ccc4c(c3)OCO4)SC2)cc1 | i | i | nt | i | ? | 19µM
O=C(Nc1nnc(-c2ccc3c(c2)CCCC3)o1)c1ccc(Cl)cc1Cl | i | i | i | i | i | i
CCCc1nn(C)c(C(=O)Nc2ccc(Cl)cc2)c1Cl | i | i | i | i | ? | i
COc1ccc(-c2cc(C(=O)N(C)Cc3cccc(OC)c3OC)c3ccccc3n2)cc1OC | i | i | nt | i | 13µM | i
COc1cccc(-c2nc(CS(=O)(=O)CC(=O)Nc3cc(F)ccc3F)c(C)o2)c1 | i | i | i | i | 18.3µM | i
COC(c1ccccc1)c1nnc(CCC(=O)N2CCCCCCC2)o1 (stereo unspecified) | i | i | nt | i | i | i
SMILES | Rab9 promoter act | ELG1 genotoxic | SMN2 splice up | NPC1 promoter act | ELG1 repair inh | FLuc counter
COC(=O)c1sc(N)c(C(=O)OC)c1COC(=O)CNS(=O)(=O)c1ccc(C)c(C)c1 | i | i | i[1.84 µM] | i | ? | i
COc1ccc(CNC(=O)CCNC(=O)c2ccco2)cc1OC | i | i | nt | i | i | i
Cc1cc(Cl)ccc1NC(=O)CCS(=O)(=O)c1ccc2c(c1)CC(C)N2C(=O)C1CC1 (stereo unspecified) | nt | nt | nt | nt | nt | i
O=C1/C(=C/c2ccncc2)CCc2ccccc21 | i | i | nt | i | i | 8.49µM
Nc1ccc(C(=O)OCc2nc3c(ccc4ccccc43)[nH]2)cc1 | ? | ? | i | i | ? | 13µM
Cn1c(N)c(C(=O)COC(=O)CC2CC3CCC2C3)c(=O)n(C)c1=O (stereo unspecified) | i | i | i | i | i | i
c1ccc(CSc2ccc(-c3cccnc3)nn2)cc1 | ? | i | ? | ? | ? | 21.3µM
Cc1ccc2nc(C3CCCCC3)[nH]c2c1 | 2.82µM | ? | nt | 1.78µM | ? | 9.53µM
COc1ccc(C2C3=C(CCCC3=O)Nc3nc(-c4cc(OC)c(OC)c(OC)c4)nn32)cc1OC (stereo unspecified) | i | 21µM | 8.9µM | i | i | i
Cc1cccc(-c2nnc(SCCC(=O)N3CCOCC3)o2)c1 | i | i | i | i | ? | ?

Assay outcomes from PubChem BioAssay.
